Test results published in the supplement of paper PMC10849652.
Of roughly 7,900 targets only a part is listed; those with a hit were picked by preference. About 0.6% of all pairs of compound and target were hits.

Compound: c1cn2cc(-c3ccc4cn[nH]c4c3)nc(Nc3ccc(N4CCOCC4)cc3)c2n1 [entospletinib]
Assay: log2 fold change, soluble protein after heating vs DMSO (PISA); higher = thermal stabilisation; K562 cells, 10 uM, 30 min; active = over 0.2 and 3.5 SD of the protein, either way, in both replicates (recomputed)
Outline: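 Aliquots of K562 cells (2×10^6 cells/mL) treated with 10 μM compound for 30 min were heated for 3 min over 48°C-58°C. After pooling and extraction in PBS with 0.5% NP-40 at 4°C, soluble protein from a 21,000xg, 90 min spin was quantified by TMTpro 16plex LC-MS/MS with channel sums equalised. Thermal stability is expressed against control samples, from duplicates, as a log2 fold change.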

Sequence of UniProt Q99590 (Q99590 whole entry, looked up): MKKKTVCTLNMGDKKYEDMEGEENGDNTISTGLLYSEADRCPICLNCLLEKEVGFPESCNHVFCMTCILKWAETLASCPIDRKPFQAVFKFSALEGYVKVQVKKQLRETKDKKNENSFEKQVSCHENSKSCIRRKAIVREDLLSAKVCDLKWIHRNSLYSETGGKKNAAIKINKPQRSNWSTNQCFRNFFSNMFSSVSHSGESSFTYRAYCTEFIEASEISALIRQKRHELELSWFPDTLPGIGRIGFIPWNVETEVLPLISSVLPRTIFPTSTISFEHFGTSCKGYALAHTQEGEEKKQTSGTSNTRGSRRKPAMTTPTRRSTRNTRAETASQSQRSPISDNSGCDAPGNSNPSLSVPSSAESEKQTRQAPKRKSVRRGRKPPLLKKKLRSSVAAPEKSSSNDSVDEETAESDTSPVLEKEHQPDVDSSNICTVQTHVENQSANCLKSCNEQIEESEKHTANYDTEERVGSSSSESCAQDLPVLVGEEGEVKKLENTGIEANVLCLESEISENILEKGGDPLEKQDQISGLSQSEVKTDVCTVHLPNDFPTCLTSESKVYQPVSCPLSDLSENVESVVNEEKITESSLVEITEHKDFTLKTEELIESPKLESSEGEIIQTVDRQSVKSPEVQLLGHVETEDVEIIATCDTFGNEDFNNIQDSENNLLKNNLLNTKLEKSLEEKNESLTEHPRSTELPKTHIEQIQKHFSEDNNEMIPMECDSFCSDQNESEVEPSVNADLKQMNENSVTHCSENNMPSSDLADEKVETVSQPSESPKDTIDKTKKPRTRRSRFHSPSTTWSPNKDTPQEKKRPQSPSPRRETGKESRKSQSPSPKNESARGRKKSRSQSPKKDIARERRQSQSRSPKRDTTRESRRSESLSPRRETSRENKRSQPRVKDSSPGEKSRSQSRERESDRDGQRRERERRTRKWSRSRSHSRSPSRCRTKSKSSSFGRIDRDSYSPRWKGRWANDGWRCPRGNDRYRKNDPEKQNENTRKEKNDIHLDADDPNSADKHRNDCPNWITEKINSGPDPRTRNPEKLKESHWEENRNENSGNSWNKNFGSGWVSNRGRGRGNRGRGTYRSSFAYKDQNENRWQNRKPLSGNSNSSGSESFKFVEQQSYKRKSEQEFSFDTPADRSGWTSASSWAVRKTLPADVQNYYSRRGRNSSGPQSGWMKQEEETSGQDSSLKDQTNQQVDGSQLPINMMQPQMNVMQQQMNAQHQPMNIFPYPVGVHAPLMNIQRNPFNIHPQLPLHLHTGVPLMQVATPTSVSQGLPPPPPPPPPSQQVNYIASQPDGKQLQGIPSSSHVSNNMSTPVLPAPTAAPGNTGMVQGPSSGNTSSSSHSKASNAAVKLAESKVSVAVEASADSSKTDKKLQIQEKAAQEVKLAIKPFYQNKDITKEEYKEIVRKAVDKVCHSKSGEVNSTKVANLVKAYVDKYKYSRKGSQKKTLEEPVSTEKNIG
Sequence of UniProt Q9HB40 (Q9HB40 whole entry, looked up): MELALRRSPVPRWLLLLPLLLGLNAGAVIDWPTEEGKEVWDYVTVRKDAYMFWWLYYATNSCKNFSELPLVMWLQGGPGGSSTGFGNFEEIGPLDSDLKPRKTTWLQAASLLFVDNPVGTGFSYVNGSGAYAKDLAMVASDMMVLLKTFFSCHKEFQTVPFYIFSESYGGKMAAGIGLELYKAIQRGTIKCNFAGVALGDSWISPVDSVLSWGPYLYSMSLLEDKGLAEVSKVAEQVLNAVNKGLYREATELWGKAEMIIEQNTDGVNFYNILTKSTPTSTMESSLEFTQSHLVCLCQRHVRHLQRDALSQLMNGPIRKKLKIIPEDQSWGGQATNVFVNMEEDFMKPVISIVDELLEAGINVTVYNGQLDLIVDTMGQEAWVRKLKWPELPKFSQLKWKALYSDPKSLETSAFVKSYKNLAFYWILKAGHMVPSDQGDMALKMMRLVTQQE
Sequence of UniProt Q96IZ7 (Q96IZ7 whole entry, looked up): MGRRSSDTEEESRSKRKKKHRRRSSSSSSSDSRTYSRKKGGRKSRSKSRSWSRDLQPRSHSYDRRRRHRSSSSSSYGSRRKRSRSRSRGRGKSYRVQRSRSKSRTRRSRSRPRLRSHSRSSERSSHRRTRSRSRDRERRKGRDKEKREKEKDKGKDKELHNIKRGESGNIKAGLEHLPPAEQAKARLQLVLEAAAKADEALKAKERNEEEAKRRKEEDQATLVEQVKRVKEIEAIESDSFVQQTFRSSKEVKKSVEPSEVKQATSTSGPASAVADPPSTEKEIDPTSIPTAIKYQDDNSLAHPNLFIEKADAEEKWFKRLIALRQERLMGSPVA
Sequence of UniProt Q5T160 (Q5T160 whole entry, looked up): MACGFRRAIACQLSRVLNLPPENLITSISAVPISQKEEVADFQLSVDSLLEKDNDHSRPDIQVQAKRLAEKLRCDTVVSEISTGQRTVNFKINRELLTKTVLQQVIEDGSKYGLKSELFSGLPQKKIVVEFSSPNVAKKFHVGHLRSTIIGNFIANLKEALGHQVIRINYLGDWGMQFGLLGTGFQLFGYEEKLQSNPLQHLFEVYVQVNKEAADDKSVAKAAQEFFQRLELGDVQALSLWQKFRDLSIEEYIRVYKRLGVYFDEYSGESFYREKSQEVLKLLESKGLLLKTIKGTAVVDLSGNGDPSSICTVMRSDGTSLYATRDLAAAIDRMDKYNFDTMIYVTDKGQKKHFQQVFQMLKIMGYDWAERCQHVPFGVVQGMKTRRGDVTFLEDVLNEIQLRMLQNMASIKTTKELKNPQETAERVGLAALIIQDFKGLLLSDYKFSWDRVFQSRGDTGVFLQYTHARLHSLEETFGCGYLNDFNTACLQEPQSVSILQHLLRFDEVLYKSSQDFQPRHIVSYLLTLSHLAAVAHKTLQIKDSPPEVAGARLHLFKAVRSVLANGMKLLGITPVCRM
Sequence of UniProt Q9BXP2 (Q9BXP2 whole entry, looked up): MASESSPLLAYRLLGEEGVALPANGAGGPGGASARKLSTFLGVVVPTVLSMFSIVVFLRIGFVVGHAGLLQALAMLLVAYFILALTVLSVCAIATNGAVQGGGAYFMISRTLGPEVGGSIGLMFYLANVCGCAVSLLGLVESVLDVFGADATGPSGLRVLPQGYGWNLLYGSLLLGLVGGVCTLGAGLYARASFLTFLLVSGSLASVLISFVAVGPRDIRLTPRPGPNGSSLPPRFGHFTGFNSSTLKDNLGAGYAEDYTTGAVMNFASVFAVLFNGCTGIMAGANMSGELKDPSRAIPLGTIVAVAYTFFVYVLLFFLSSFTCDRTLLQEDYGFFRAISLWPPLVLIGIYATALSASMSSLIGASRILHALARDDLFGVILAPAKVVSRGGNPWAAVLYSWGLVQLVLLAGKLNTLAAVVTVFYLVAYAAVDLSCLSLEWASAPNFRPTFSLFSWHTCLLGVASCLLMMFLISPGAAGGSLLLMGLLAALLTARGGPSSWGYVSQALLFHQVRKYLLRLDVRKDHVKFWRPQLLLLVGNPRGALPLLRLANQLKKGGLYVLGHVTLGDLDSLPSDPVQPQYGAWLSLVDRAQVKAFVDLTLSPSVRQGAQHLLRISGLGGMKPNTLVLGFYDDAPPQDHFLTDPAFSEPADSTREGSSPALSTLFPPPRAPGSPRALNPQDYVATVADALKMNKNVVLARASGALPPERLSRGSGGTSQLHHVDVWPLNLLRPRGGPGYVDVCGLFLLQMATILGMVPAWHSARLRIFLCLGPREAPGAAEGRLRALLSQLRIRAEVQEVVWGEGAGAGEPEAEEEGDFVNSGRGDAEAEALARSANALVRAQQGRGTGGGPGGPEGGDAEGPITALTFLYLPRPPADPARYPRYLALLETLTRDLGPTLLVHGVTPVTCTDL
Sequence of UniProt Q9NW64 (Q9NW64 whole entry, looked up): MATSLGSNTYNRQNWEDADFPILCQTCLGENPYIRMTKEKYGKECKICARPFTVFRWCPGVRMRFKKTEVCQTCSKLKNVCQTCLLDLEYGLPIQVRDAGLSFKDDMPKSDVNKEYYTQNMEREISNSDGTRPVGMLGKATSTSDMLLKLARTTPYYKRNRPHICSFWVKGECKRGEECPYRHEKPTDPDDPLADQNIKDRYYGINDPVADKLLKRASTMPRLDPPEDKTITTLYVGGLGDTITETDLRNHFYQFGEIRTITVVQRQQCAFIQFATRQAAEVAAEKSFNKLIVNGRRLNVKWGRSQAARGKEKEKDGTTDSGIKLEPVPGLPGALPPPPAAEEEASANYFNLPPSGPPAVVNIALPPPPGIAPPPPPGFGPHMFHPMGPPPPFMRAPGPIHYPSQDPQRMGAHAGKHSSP
Sequence of UniProt Q9BUV8 (Q9BUV8 whole entry, looked up): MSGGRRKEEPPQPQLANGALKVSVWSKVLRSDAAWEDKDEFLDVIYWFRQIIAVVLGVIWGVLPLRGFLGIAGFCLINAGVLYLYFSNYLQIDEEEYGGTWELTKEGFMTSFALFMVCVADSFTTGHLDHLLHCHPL
Sequence of UniProt O00560 (O00560 whole entry, looked up): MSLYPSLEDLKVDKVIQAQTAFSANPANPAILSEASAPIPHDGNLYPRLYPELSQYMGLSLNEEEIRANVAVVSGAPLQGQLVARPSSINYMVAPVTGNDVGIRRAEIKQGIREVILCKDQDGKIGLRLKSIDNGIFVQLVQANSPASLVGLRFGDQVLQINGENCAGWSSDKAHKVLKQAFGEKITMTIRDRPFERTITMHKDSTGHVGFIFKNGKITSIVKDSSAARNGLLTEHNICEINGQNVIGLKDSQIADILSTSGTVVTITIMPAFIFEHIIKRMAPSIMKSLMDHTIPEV
Sequence of UniProt Q9H4P4 (Q9H4P4 whole entry, looked up): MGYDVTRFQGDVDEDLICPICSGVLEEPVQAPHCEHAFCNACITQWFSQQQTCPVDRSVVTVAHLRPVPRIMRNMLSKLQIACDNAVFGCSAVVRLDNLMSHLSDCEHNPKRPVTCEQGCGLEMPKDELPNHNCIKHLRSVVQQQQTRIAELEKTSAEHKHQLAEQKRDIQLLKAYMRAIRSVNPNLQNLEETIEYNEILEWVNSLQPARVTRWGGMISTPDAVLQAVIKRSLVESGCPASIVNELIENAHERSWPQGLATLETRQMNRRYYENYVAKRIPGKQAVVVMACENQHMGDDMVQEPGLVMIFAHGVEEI

log2 fold change, inactive:
RSRC2 (UniProt Q7L4I2) 0.019
RPS14 (UniProt P62263) 0.025
RARS2 (UniProt Q5T160) 0
SLC12A9 (UniProt Q9BXP2) -0.021
RBM33 (UniProt Q96EV2) 0
SERINC1 (UniProt Q9NRX5) 0.022
SCPEP1 (UniProt Q9HB40) 0.004
RANBP2 (UniProt P49792) -0.009
SDCBP isoform 2 (UniProt O00560) -0.2
SHCBP1 (UniProt Q8NEM2) 0.039
RPS6KA1 isoform 2 (UniProt Q15418) 0.026
RAB3IL1 (UniProt E9PK89) -0.039
RBM22 (UniProt Q9NW64) -0.015
RBM12 (UniProt Q9NTZ6) -0.055
RPS3A (UniProt P61247) 0.082
RNF41 (UniProt Q9H4P4) 0.044
RDH10 (UniProt Q8IZV5) 0.03
RECQL (UniProt P46063) 0.012
SKP1 (UniProt P63208) 0.008
RAVER1 (UniProt E9PAU2) 0.073
RBM17 (UniProt Q96I25) -0.007
SART3, A0A499FI31 0.023
SCAF11 (UniProt Q99590) 0.185
RRAGB (UniProt Q5VZM2) -0.04
SH2D1B (UniProt O14796) -0.372
SAMSN1 isoform 3 (UniProt Q9NSI8) -0.058
RPS12 (UniProt P25398) 0.055
RPS9 (UniProt P46781) 0.042
SLC1A5 (UniProt Q15758) -0.032
SIDT2 isoform 2 (UniProt Q8NBJ9) -0.003
RPS19 (UniProt P39019) 0.057
RAB5IF isoform 5 (UniProt Q9BUV8) -0.086
RAB3GAP2 (UniProt Q9H2M9) 0.091
SEC16A isoform 5 (UniProt O15027) 0.069
RUNX1 isoform 8 (UniProt Q01196) 0.116
RSRC1 (UniProt Q96IZ7) 0.076
RPS16 (UniProt P62249) 0.074
